For 40 compounds, outcome and AC50 results are on record in PubChem BioAssay (EPA / NIEHS).

A word on the AC50: it is the concentration at which the activity in the assay is half-maximal.

The source made the active and inactive calls. How the source made its calls: active means hit-call score of the fitted dose curve at least 0.9, where 1 is the maximum; inactive means score below 0.9.

Chain of Fatty acid synthase (Homo sapiens) (P49327 whole entry, looked up): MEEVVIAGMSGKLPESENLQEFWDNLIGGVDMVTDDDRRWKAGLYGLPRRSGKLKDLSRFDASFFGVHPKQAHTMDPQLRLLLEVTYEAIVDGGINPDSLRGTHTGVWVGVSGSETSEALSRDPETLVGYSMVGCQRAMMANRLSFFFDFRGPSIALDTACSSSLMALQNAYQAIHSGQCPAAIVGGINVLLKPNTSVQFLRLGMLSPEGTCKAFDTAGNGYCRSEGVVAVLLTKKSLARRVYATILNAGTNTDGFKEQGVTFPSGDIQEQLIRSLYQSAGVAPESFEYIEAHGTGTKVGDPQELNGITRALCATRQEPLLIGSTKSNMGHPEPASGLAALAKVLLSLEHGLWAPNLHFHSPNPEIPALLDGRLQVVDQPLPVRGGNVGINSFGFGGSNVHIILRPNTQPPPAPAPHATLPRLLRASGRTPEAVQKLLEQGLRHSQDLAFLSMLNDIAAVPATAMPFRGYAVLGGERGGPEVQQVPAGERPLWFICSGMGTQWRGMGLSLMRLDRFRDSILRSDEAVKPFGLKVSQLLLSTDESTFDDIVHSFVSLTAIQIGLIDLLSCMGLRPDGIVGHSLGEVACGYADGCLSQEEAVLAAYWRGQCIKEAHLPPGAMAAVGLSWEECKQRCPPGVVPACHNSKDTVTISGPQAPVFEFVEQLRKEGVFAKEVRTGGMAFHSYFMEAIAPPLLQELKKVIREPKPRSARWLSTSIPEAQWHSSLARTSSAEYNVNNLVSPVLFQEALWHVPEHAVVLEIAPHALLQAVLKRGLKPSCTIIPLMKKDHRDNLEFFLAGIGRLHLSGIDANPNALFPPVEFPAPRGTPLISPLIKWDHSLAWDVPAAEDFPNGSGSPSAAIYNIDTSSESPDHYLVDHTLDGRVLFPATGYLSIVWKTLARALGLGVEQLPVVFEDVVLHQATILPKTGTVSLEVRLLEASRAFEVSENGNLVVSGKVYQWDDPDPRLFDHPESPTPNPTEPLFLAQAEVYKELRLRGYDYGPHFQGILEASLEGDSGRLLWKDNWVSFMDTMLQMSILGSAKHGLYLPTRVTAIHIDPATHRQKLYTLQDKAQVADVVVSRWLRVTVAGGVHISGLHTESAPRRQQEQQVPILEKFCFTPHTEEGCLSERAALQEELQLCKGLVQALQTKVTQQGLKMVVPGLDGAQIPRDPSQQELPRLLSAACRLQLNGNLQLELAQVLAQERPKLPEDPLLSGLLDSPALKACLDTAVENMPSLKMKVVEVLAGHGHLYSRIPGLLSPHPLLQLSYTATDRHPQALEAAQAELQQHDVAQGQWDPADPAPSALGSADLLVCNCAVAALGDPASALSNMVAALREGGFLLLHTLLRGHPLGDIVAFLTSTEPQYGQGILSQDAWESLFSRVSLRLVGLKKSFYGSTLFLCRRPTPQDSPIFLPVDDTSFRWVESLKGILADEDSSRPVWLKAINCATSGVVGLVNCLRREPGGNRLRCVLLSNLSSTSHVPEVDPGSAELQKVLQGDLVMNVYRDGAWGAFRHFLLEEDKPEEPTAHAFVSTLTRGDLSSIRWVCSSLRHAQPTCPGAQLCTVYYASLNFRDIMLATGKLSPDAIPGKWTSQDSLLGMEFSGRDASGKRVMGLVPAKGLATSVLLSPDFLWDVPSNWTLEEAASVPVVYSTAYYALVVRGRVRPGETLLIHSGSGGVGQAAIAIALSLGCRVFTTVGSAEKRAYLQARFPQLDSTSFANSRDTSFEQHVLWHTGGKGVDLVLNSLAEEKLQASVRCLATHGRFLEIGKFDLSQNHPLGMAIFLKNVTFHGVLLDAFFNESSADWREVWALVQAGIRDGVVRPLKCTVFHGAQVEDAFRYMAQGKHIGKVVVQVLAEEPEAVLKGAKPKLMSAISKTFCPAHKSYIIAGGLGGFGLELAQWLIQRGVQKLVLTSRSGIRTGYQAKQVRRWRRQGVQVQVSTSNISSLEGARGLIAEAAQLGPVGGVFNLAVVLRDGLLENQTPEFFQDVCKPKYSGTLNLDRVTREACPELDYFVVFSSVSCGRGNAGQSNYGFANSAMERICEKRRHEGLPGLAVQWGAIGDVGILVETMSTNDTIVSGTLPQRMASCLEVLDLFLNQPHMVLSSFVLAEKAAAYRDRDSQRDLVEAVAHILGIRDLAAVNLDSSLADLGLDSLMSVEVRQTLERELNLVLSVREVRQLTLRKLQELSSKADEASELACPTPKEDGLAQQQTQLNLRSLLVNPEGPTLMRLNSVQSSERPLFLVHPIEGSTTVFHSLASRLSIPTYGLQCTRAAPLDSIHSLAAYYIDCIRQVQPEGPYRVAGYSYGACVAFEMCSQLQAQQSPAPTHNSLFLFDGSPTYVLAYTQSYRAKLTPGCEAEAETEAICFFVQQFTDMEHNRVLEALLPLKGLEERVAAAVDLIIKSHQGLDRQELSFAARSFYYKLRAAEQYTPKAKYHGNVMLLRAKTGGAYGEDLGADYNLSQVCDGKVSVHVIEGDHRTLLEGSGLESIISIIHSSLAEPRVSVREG

Read-out in the assay: Fatty acid synthase (Homo sapiens) (UniProt P49327)
The assay is described as follows: LTEA_HepaRG_FASN: Life Technologies and Expression Analysis (LTEA) Assay for Fatty Acid Synthase (FASN) using HepaRG (AID 2283448). The conditions noted are these: mRNA level, 48 h; actives raise or lower the signal. On the procedure: LTEA_HepaRG is a cell based, multiplexed-readout assay that uses HepaRG, a human liver cell line, with measurements taken at 48 hours after chemical dosing on a 96-well plate.LTEA_HepaRG_FASN is one of 102 assay component(s) measured in the LTEA HepaRG cell culture assay. It is a marker of Steatosis.Data from the assay component LTEA_HepaRG_FASN was analyzed into 1 endpoint. This assay endpoint, LTEA_HepaRG_FASN, was analyzed with bidirectional fitting relative to DMSO as the negative control and baseline of activity. Using a type of inducible reporter, measures of mRNA induction for gain or loss-of-signal activity can be used to understand regulation of transcription factor activity. To generalize the intended target to other relatable targets, this assay endpoint is annotated to the lyase intended target family, where the subfamily is fatty acid synthase.
A total of 1060 chemcials from the ToxCast library were tested in eight-point concentration-response experiments. Cell culture and cytotoxicity assays were conducted at Thermo Fisher Scientific's Custom Services facility (Madison, WI). A single lot of human HepaRG cells (Thermo Fisher Scientific, Frederick, MD) was used for the cell culture experiments. 96-well format collagen type I coated plates of human HepaRG cells were prepared using established methods. Briefly, cryopreserved HepaRG cells were thawed, plated at a density of approximately 100,000 cells/well in HepaRG Thaw, Plate, and General Purpose media (HPRG770, Thermo Fisher Scientific), and incubated for 48 hours. 0.5% DMSO was selected as vehicle control to balance the requisite need of DMSO in HepaRG cultures to maintain differentiation (for example, baseline metabolism, proportions of hepatocytes vs. cholangiocytes), while enabling further hepatic receptor pathway activation (for example, PXR and CAR) in response to chemical exposure. 48 hours after plating, the culture medium was replaced with HepaRG Serum-Free Incudtion Media. Cells were exposed to each test chemical in duplicate and maintained in CO2 incubators for another 48 hours. Chemical plates were thawed to room temperature and 200x concentrations of treatment groups were prepared. 8-point conentration-reponse curves were made with the highest exposure at 100 uM, followed by half-log dilutions, all in 0.5% DMSO. Each test plate contained variouse controls, induction positive controls (1mM phenobarbital), cytotoxicity positive controls ([…] aflatoxin B1), vehicle controls (0.5% DMSO), and total lysis controls (0.5% DMSO). Cell morphology images were taken using an Essen IncuCyte FLR automated microscope, with six 96-well plates imaged in about 24 minutes. Images were captured and exported and JPEG files. Spent culture media was transfered to black-well plates for the LDH assay, and remaining media was sorted at -80 C for later use. Cells were treated with RLT buffer and frozen until shipped for gene expression analysis. Total RNA was isolated from the cell suspension in 75 uL of Buffer RLT (Qiagen, Germantown, MD 20874) by Quintiles/Expression Analysis (Durham, NC) using a custom isolation procedure. Total RNA from each plate well was transferred to a preamplification plate. Fluidigm's 96.96 Dynamic ArrayTM (Fluidigm, Amsterdam, the Netherlands) technology was used for gene expression analyses by quantitative reverse transcription polymerase chain reaction (qRT-PCR, performed by Quintiles/Expression Analysis, Durham, NC)89. Standard TaqManTM Assays (Applied Biosystems/ThermoFisher Scientific, Foster City, CA) were used to assess the expression of 93 genes selected based on their selectivity and sensitivity to important hepatic receptors known to be modulated by environmental chemicals; importance in human hepatocyte functionality; and hepatotoxicity. […]
`CCCCCCCCCCCCN1CCCC1=O`: the result was inactive.
Still for that read-out and setting: then `c1ccc2c(c1)ccc1ccccc12`, with “inactive”.
Take `CC(=O)NC1(c2cccc(F)c2)CCN(CC[C@@]2(c3ccc(Cl)c(Cl)c3)CN(c3ccccc3)C(=O)CO2)CC1`: the compound was called inactive.
On the same count and under the same terms, then `CCOC(=O)CC(O)(CC(=O)OCC)C(=O)OCC`, with “inactive”.
On to `CCCCCCCCCCCCc1ccccc1S(=O)(=O)O`, for which the AC50 is 74.5 µM (active).
With `CC(O)CO` (stereo not given), the call was inactive.
The same measure, in the same setting: then `CCCCCCCCC(=O)O`, with “inactive”.
In the case of `CCc1nn(C2CCCCC2)c2cc(C3(C#N)CCC(C(=O)O)CC3)ccc12` (stereo not given), the AC50 was 85.1 µM (active).
With `CCCCCCC(=O)O`, the compound was classed as inactive.
Same read-out and setting: then `COCC(C)OCC(C)O` (stereo not given), with “inactive”.
As to `OC1CCC(C2CCCCC2)CC1` (stereo not given), the call was inactive.
Regarding `Cc1oc(-c2ccccc2)nc1CCOc1ccc(C[C@H](Nc2ccccc2C(=O)c2ccccc2)C(=O)O)cc1`, the AC50 was 31.9 µM (active).
`C[C@@H]1C[C@H]2[C@@H]3CCC4=CC(=O)C=C[C@]4(C)[C@@]3(F)[C@@H](O)C[C@]2(C)[C@@]1(O)C(=O)COP(=O)(O)O`: the compound was classed as inactive.
Regarding `ClC1=C(Cl)C(Cl)(Cl)C(Cl)=C1Cl`, the call was inactive.
Same read-out and setting: then `CCCCCCCCOC(=O)CCCCCCCCC(=O)OCCCCCCCC`, with “inactive”; and `CN(C)C=O`, with “inactive”; and `COCC(C)O` (stereo not given), with “inactive”.
As for `CC(C)(C)c1ccc(O)c(C(C)(C)C)c1`, the compound was classed as inactive.
On the same count and under the same terms, then `O=C(OCCOCCOC(=O)c1ccccc1)c1ccccc1`, with “inactive”.
On to `c1ccc2cc3c(ccc4ccccc43)cc2c1`, for which the AC50 was 4.82 µM (active).
Still for that read-out and setting: then `NC(=O)N(O)[C@@H]1C=C[C@H](Oc2cccc(Oc3ccc(F)cc3)c2)C1`, with 85 µM (active); and `CC(C)(C)c1cc(C(C)(C)C)c(O)c(C(C)(C)C)c1`, with 50 µM (active).
Regarding `COc1ccc([N+](=O)[O-])cc1N`, the compound was called inactive.
In the case of `CC(C)CCCCCCOC(=O)CCCCC(=O)OCCCCCCC(C)C`, the compound was classed as inactive.
Still for that read-out and setting: then `Oc1cccc(O)c1`, with “inactive”; and `c1ccc2c(c1)Cc1ccccc1-2`, with “inactive”.
Consider `Cc1cc(C)c(O)c(C)c1`, for which the compound was called inactive.
As to `CC#C[C@]1(O)CC[C@H]2[C@@H]3CCC4=CC(=O)CCC4=C3[C@@H](c3ccc(N(C)C)cc3)C[C@@]21C`, the AC50 is 4.54 µM (active).
For `O=C(O)c1ccccc1C(c1ccc(O)cc1)c1ccc(O)cc1`, the compound was called inactive.
`CN1CCN(c2ccccc2/C=C2\SCCN(c3ccc(Cl)c(Cl)c3)C2=O)CC1`: the result was inactive.
Take `COC(=O)CCCCC(=O)OC`: the result was inactive.
With `Cc1cc(CCN2CCN(c3nsc4ccccc34)CC2)cc2c1NC(=O)CC2(C)C`, the AC50 was 50 µM (active).
For `CCc1ccc(CCOc2ccc(CC3SC(=O)NC3=O)cc2)nc1` (stereo not given), the compound was classed as inactive.
With `CCCCC(CC)COC(=O)CCCCC(=O)OCc1ccccc1` (stereo not given), the compound was classed as inactive.
For `CCCOc1sc(C(=O)N2CCC(c3cc(CN)ccc3F)CC2)c(C)c1Br`, the compound was classed as inactive.
Take `Nc1cccc2c(N)cccc12`: the AC50 is 18.3 µM (active).
As to `CCCCC(CC)COC(=O)CCCCC(=O)OCC(CC)CCCC` (stereo not given), the call was inactive.
Still for that read-out and setting: then `CC(C)(C)c1cccc(C(C)(C)C)c1O`, with “inactive”.
`O=C(O)Cc1cc(I)c(Oc2cc(I)c(O)c(I)c2)c(I)c1`: the AC50 was 60.2 µM (active).
Same read-out and setting: then `CC[C@H](c1ccc(O)cc1)[C@@H](CC)c1ccc(O)cc1`, with 76.2 µM (active).
